High-throughput results (PubChem BioAssay)
Only a selection was taken, and hits are over-represented in it overall.
Dicer processing = human Dicer pre-microRNA cleavage inhibition. actives 6% (n = 47,000). z-score at 25 µM. AID 1347074. Q9UPY3. cat-ELCCA pre-miR-21 Dicer processing, chemiluminescence; stronger effect = higher value; in the data active = z-score above about 3, passing the limit was not always enough;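 note: higher signal means more uncleaved substrate so more Dicer inhibition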
Target sequence (Q9UPY3 whole entry, looked up): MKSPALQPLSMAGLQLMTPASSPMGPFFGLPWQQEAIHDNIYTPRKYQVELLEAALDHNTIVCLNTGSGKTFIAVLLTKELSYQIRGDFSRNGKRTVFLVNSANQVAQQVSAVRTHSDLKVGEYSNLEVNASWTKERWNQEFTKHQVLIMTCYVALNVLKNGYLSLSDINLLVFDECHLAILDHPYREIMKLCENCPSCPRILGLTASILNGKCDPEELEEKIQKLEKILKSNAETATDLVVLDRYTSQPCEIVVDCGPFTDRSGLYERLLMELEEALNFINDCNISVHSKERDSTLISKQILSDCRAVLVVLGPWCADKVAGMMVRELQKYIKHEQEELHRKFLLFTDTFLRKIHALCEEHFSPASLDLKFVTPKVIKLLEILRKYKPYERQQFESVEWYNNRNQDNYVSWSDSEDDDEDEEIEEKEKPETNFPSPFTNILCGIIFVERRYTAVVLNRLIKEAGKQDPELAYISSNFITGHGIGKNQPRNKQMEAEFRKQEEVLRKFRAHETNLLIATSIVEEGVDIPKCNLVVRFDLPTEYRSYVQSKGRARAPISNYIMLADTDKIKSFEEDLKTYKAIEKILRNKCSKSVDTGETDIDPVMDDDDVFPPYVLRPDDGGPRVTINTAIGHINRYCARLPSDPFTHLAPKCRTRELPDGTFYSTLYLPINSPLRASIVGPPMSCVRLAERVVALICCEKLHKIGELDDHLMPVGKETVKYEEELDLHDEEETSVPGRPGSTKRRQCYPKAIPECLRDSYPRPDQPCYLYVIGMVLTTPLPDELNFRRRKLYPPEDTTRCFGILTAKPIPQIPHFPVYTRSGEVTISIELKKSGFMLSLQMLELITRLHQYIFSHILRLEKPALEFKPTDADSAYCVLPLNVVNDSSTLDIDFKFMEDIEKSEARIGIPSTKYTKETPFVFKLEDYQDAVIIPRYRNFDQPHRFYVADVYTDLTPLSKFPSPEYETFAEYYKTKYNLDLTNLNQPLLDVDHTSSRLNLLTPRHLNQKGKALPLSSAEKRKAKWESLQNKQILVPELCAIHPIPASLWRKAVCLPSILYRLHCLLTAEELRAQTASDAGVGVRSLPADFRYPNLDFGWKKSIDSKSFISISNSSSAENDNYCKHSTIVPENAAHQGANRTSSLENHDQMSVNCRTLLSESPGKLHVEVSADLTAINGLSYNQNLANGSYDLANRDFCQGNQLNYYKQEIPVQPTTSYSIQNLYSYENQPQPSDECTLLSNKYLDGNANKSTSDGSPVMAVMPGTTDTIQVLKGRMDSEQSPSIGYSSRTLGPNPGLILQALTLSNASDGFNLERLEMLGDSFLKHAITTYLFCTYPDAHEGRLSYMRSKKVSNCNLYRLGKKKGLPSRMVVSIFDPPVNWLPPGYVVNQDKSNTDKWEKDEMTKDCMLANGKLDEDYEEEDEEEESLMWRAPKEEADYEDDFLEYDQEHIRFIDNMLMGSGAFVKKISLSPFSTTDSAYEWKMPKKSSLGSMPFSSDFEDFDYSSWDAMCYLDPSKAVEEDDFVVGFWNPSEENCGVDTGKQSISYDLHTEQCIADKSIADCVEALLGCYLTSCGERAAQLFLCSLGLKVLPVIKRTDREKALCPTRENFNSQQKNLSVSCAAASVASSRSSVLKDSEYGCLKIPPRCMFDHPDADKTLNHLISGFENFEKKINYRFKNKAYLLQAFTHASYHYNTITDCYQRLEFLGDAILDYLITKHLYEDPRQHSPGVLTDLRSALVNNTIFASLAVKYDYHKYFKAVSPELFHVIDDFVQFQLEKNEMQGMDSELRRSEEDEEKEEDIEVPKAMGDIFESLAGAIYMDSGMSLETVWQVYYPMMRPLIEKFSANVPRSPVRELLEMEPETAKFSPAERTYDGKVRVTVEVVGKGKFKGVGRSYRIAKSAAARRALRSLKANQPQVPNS
Large screens that a line does not name were inactive.

CS/C(=N\S(=O)(=O)c1ccccc1)N1CCCC1	none
Cc1ccc2ccc(C(Nc3ccccn3)c3ccc(F)cc3)c(O)c2n1 (configuration not stated)	none
O=C(c1cc2n(n1)C(C(F)(F)F)CC(c1ccccc1)N2)N1CCOCC1 (configuration not stated)	Dicer processing 3.6
CCCCOC(=O)COc1ccc2oc(-c3ccc(OC)cc3)cc(=O)c2c1	none
Cc1noc(/C=C/c2ccc(OCc3ccsc3C#N)cc2)c1[N+](=O)[O-]	none
O=C(CN1C(=O)c2ccccc2C1=O)c1cccc(C(F)(F)F)c1	none
COc1cccc2c1OC(c1ccc(O)cc1)N1N=C(c3ccccc3O)CC21 (configuration not stated)	none
Cn1cc(Cl)c(/C=C(\C#N)S(=O)(=O)c2ccccc2)n1	none
COC(=O)c1cc(Cl)cc2c1N[S@](=O)S2	none
CCCCc1c(O)nc(SCCN(C)C)n(-c2ccccc2)c1=O	none
N#Cc1cn(-c2ccccc2)c(=O)[nH]c1=O	none
COC(=O)c1ccccc1CS(C)(=O)=O	none
COc1cccc(C2C(C(=O)OCC3CCCO3)=C(C)NC3=C2C(=O)CCC3)c1 (configuration not stated)	none
ClC1=C(COc2ccc(Cl)cc2Cl)CSc2ccc(Cl)cc21	none
COc1ccc(/C=N/N=C/c2ccc(OC)c(OC)c2)cc1OC	none
CC(C)(C)NC(=S)N/N=C/c1ccc(O)cc1O	none
Cc1ccc(S(=O)(=O)Nc2cc(Cl)c(O)c3ncccc23)cc1	Dicer processing 8.55
CCCCCNc1nc(C)nc2c1sc1nc3c(cc12)COC(C)(C)C3	none
COc1cc(N=C(N)N=C(N)N)cc(OC)c1	none
O=C1/C(=C/c2ccco2)CC/C1=C\c1ccco1	Dicer processing 31.3
CCOC(=O)c1sc(=S)n(-c2cc(C)ccc2C)c1N	Dicer processing 5.2
O=C(O)CS(=O)(=O)/C=C/c1ccccc1	Dicer processing 19
CCN(c1nc(C)cc(OC)n1)S(=O)(=O)c1ccc(C)cc1	none
CCCCN1C(=O)C(O)(CC(=O)c2ccc(C)o2)c2cc(Br)ccc21 (configuration not stated)	none
FC(F)(F)c1ccc(NCn2nnc3cc(Cl)ccc32)cc1	none
COc1ccc(OCCSc2nc3ccccc3n2CC(=O)O)cc1	none
C=CCNc1nc2c(c(=O)[nH]c(=O)n2C)n1CC(O)CO (configuration not stated)	none
O=C(Nc1ccc(Cl)cc1)/C(=C\c1cccs1)c1ccsc1	none
COC(=O)C1=C(C(=O)OC)SC(=C2C(=S)C(C)(C)Nc3ccc(C)cc32)S1	none
CC(C)(C)NC(=S)NNC(=O)c1ccc(-c2ccc(Cl)cc2)s1	none
Cc1cc(N2C(=O)CSC2c2cccnc2)no1 (configuration not stated)	none
CCCCCOC(=O)C1=C(C)NC2=C(C(=O)CCC2)C1c1ccc(OC)c(Br)c1 (configuration not stated)	none
COc1ccc(-c2csnn2)cc1S(=O)(=O)Nc1ccccc1	none
Cc1ccc2c(c1)CCCN2S(=O)(=O)c1c(C)c(C)c(C)c(C)c1C	none
CO[C@H]1/C=C/O[C@@]2(C)Oc3c(C)c(O)c4c(O)c(c5c(nc6cc(C)ccn65)c4c3C2=O)NC(=O)/C(C)=C\C=C\[C@H](C)[C@H](O)[C@@H](C)[C@@H](O)[C@@H](C)[C@H](OC(C)=O)[C@@H]1C	none
CC1CCc2c(sc(N)c2C(=O)Nc2ccc(Cl)cc2)C1 (configuration not stated)	none
CCCCSC1=C(C#N)C(c2ccccc2Cl)CC(=O)N1 (configuration not stated)	none
Cc1c(-c2ccccc2)c(CN2CCN(C)CC2)n2ccccc12	none
CCc1cccc(CC)c1NC(=O)C(Sc1ccccn1)c1ccccc1 (configuration not stated)	none
Cc1ccc(C(=O)Cn2c3ccccc3n3nc(C)c(=O)nc23)cc1	none
Cc1nc(C(F)(F)F)ccc1C(=O)N1CCN(C(c2ccccc2)c2ccccc2)CC1	none
O=C1NC(c2ccccc2Cl)Nc2sc3c(c21)CCCC3 (configuration not stated)	Dicer processing 5.91
Cc1ccc(I)c(C(=O)OCC(=O)c2ccc(Br)cc2)c1	none
COc1ccc(/C=N/NC(=S)NN)cc1	none
Cc1cc2nc(SCC(=O)c3ccccc3)[nH]c2cc1C	none
CC(C)CSc1nc2ccccc2n1CC(=O)O	Dicer processing 3.2
CO/N=C1\CCCc2c(C(=O)N/N=C/c3ccccc3Cl)sc(SC)c21	none
CCOC(=O)C1CC(=O)C(C(=O)OCC)CC1=O (configuration not stated)	none
CCC(C)Cn1c(C)c2c(=O)n(-c3nc4ccccc4s3)[nH]c2cc1=O (configuration not stated)	none
CCSCCOC(=O)C1=C(C)NC2=C(C(=O)CC(c3cccs3)C2)C1c1ccc(O)c(OC)c1 (configuration not stated)	Dicer processing 5.4
Nc1ncc(-c2nnnn2-c2ccc(F)cc2)c(C(F)(F)F)n1	none
COc1ccc(C2CC(c3ccccc3O)=NN2)cc1 (configuration not stated)	Dicer processing 4.15
CCOC(=O)Cc1csc(NC(=O)CSc2nc3ccccc3c(=O)[nH]2)n1	none
CSc1ccc(C=C2C(=O)OC(C)(C)OC2=O)s1	none
O=c1[nH]cc(NCc2ccccc2)c(=O)[nH]1	none
O=C1CN(C(=O)c2ccccc2)C(=O)CN1C(=O)c1ccccc1	none
O=C(Cn1ccc(C(F)(F)F)n1)Nc1cccc(C(F)(F)F)c1	none
O=c1c2c(n3nnnc3n1Cc1ccccc1)-c1ccccc1CC21CCCCC1	Dicer processing 3.2
COC(=O)c1sc(N2CCCC2)c(S(=O)(=O)C(C)C)c1N	none
CCCCn1c2ccccc2n2c(C(=O)OC)c(C)nc12	none
CC1=CCC2C(=O)N(c3ccc(N4CCOCC4)cc3)C(=O)C2C1 (configuration not stated)	none
O=C1CC(c2cccc(Cl)c2)Cc2nc(N3CCc4ccccc4C3)ncc21 (configuration not stated)	none
Cc1ccc(-c2nc3sc(C)c(C)c3c(=O)o2)cc1	none
O=C(NCc1cccs1)c1cnn2c1NC(c1ccc(Br)cc1)CC2C(F)(F)F (configuration not stated)	Dicer processing 5.72
Fc1ccc(-c2nc3ncccc3o2)cc1	Dicer processing 3.27
CCC(CO)NCC(O)Cn1cnc2c1c(=O)n(C)c(=O)n2C (configuration not stated)	none
CCOC(=O)C1=C(C)Nc2nnnn2C1c1cc(Br)ccc1OCC (configuration not stated)	none
O=C(NNC(=NS(=O)(=O)c1ccccc1)NNC(=O)c1cccc(Cl)c1)c1cccc(Cl)c1	Dicer processing 3.11
C=CCn1c(-c2cccs2)nc2ccccc21	none
Cc1sc2nc(-c3ccccc3)oc(=O)c2c1C	none
CC(N)=O	Dicer processing 4.1
CCSc1nnc2c(n1)OC(c1cccc(O)c1Cl)Nc1ccccc1-2 (configuration not stated)	none
Cc1onc(-c2c(F)cccc2Cl)c1C(=O)NC(=S)NC1CC(C)CC(C)(C)C1 (configuration not stated)	none
COc1cccc2sc(NS(=O)(=O)CS(=O)(=O)Nc3nc4c(OC)cccc4s3)nc12	none
CCCCOC(=O)C1=C(C)NC2=C(C(=O)CCC2)C1c1ccc(O)c(OC)c1 (configuration not stated)	none
Cc1nc(C)c(-c2csc(Nc3cccc(O)c3)n2)s1	none
COc1ccc(S(=O)(=O)N2CCN(S(=O)(=O)c3ccccc3)CC2)cc1	none
COC(=O)c1sc(N(C)C)c(C#N)c1-c1ccc(Cl)cc1	none
CC(=O)c1cc(Cl)cc(Cl)c1OC(=O)c1cccc(C(F)(F)F)c1	none
O=C1C(=O)N(Cc2cccnc2)C(c2cccnc2)/C1=C(\O)c1ccc(F)cc1 (configuration not stated)	none
O=S(=O)(c1ccccc1)C1CC1(Cl)Cl (configuration not stated)	none
COc1ccc(C(=O)/C=C/Oc2ccc(Cl)cc2)cc1	Dicer processing 4.36
COc1ccc(C2CC(=O)C3=C(C2)NC(C)=C(C(=O)OCC(C)C)C3c2ccc3c(c2)OCO3)cc1 (configuration not stated)	none
Cc1cc(N=C(N)N=C(N)N)ccc1Br	none
